# PubChem BioAssay AID463173 (ICCB-Longwood Screening Facility, Harvard Medical School, 2010)
# The campaign covered roughly 52,000 compounds. About 4,300 (8.3%) were called active. Cut-off read from the data, not from the text of the source: active = survival mostly below about 52% (no sharp cut-off); inactive = mostly above about 56%. The list comes from a sample in which actives are over-represented; it also holds similar structures and randomly drawn compounds.
# Tested on: DeltatarO mutant
# Assay: S. aureus survival, RN4220 and DeltatarO strains – OD600, teichoic acid synthesis inhibitors, primary screen (AID 463173)
# Settings: S. aureus RN4220 wild type/DeltatarO growth, OD600, 18 h, stronger effect = lower value, screened at 18.75 µg/mL (by protocol)
row,SMILES,survival
1,CCCCC(=O)Nc1nnc(S(=O)(=O)N(C)Cc2ccccc2)s1,91% (inactive)
2,COc1ccccc1-c1nc(CNC(=O)Nc2ccccc2)c(C)o1,98% (inactive)
3,CC(NC(=O)c1ccc2c(c1)CCN2S(C)(=O)=O)c1ccccc1 (stereo not given),91% (inactive)
4,CCOc1ccccc1NC(=O)C(C)N(c1ccccc1)S(C)(=O)=O (stereo not given),91% (inactive)
5,CCC(=O)Nc1ccc(C)cc1-c1nc2ccccc2n(CC(=O)c2ccc(C)cc2)c1=O,68% (inactive)
6,CCOc1ccc(CNC(=O)c2ccc3[nH]c(C)c(C)c3c2)cc1OC,67% (inactive)
7,CCOC(=O)c1c(NC(=O)COc2cccc(C)c2C)sc2c1CCCCC2,64% (inactive)
8,CCOc1ccc(CN2CCN(C(=O)c3ccco3)CC2)cc1,77% (inactive)
9,COc1ccc(CNC(=O)c2cc(-c3ccc(Cl)cc3)n[nH]2)cc1,78% (inactive)
10,CCOC(=O)c1ccccc1NC(=O)N(C(C)C)C1CCN(C(C)=O)CC1,73% (inactive)
11,CSc1cccc(NC(=O)Cn2nc(C)c3sc4ccccc4c3c2=O)c1,83% (inactive)
12,CCOc1ccc(CCNC(=O)c2cn(-c3ccc(OC)cc3)c(=O)c3ccccc23)cc1OCC,111% (inactive)
13,CCOc1ccccc1NC(=O)C(C)Sc1cc(-c2ccccc2)nc(C)n1 (stereo not given),59% (inactive)
14,Cn1c(=O)n(C)c2cc(N3CCCCC3)c(NC(=O)c3ccc(Cl)cc3)cc21,74% (inactive)
15,Cc1cccc(CSc2nc(=O)c3c(n2C)NC(=O)CC3c2cccc(O)c2)c1 (stereo not given),46% (inactive)
16,COc1cccc(Cn2cc(S(=O)(=O)c3ccc(C)cc3)c(=O)c3cc4c(cc32)OCO4)c1,67% (inactive)
17,CCOc1ccc2nc(NC(=O)c3ccccc3)sc2c1,41% (active)
18,CCc1ccc(NC(=O)c2cc(=O)c3ccc(C)c(C)c3o2)cc1,91% (inactive)
19,NC(=O)CSc1ncc2c(n1)-c1ccccc1N(Cc1ccccc1)S2(=O)=O,89% (inactive)
20,COc1ccc(-c2nnc(Nc3ccc(OC)c(C(N)=O)c3)c3ccccc23)cc1,41% (active)
21,c1ccc(CNc2nc3ccccc3c3nc(-c4ccccc4)nn23)cc1,54% (inactive)
22,O=C(c1ccc(F)cc1F)N1CCC(c2nc(-c3ccc(S(=O)(=O)N4CCCC4)cc3)no2)CC1,97% (inactive)
23,Cc1cccc(NS(=O)(=O)c2c(C)nc3sccn3c2=O)c1C,108% (inactive)

row,SMILES,survival
1,COc1ccccc1N1CCN(C(CNC(=O)C(=O)NCCN(C)C)c2cccnc2)CC1 (stereo not given),69% (inactive)
2,COc1ccc(CCn2c3c(c(=O)[nH]c2=O)C(NC(=O)c2ccccc2F)(C(F)(F)F)C(=O)N3)cc1OC (stereo not given),60% (inactive)
3,CCNC(=S)Nc1cc(-c2ccc(Cl)cc2)[nH]n1,20% (active)
4,Cc1oc(-c2cccc(Cl)c2)nc1CSc1nnc(C)n2c1cc1occc12,79% (inactive)
5,Cc1cc(N2CCOCC2)cc(C)[n+]1[O-],90% (inactive)
6,O=C(c1ccc2c(c1)N(Cc1ccc(Cl)cc1)C(=O)c1ccccc1S2(=O)=O)N1CCN(Cc2ccccc2)CC1,78% (inactive)
7,CC(=O)c1cc2c(cc1N/C(=N/S(=O)(=O)c1ccc(Br)cc1)c1ccccc1)OCO2,69% (inactive)
8,Cc1cccc(NS(=O)(=O)c2ccc3[nH]c(=O)[nH]c3c2)c1C,78% (inactive)
9,COc1ccc(C(CN)c2c[nH]c3ccccc23)cc1 (stereo not given),107% (inactive)
10,O=C(NCC(c1cccnc1)N1CCc2ccccc2C1)c1ccc(F)c(F)c1 (stereo not given),70% (inactive)
11,O=S(=O)(c1ccc2oc(-c3cccnc3)nc2c1)c1ccc2oc(-c3cccnc3)nc2c1,64% (inactive)
12,CCCC(CCC)C(=O)Nc1ccc(NC(=O)c2ccco2)cc1,98% (inactive)
13,Cc1c(NC(=O)c2cc3ccccc3o2)cccc1-c1nc2ccccc2o1,36% (active)
14,CC(C)C(=O)Nc1nnc2n1CCS2,101% (inactive)
15,CC(=O)Nc1nonc1-c1nnc(SCc2ccc(F)cc2Cl)n1C,45% (inactive)
16,Cc1ccc(C)c(NC(=O)c2nnn(CC(=O)Nc3cccc(C)c3C)c2N)c1,98% (inactive)
17,O=C(CSc1nc(-c2cccs2)cc(C(F)(F)F)n1)Nc1ccccc1Cl,121% (inactive)
18,CCOc1ccc(-c2nc3ccccc3c(=O)o2)cc1,68% (inactive)
19,O=C(O)CCC(=O)N1CCN(Cc2ccc3c(c2)OCO3)CC1,75% (inactive)
20,Cc1ccc(S(=O)(=O)N2CCN(Cc3ccccc3Cl)CC2)cc1,13% (active)
21,COCCCNc1oc(-c2ccc(COc3ccccc3C)o2)nc1C#N,43% (active)
22,CCc1ccc2ncc3c(-c4ccc(C)cc4)nn(CC(=O)NCc4ccccc4)c3c2c1,57% (inactive)
23,COc1ccc(S(=O)(=O)n2nc(C)c(S(=O)(=O)N3CCCCCC3)c2C)cc1C,81% (inactive)

row,SMILES,survival
1,O=C(COc1ccccc1Cl)NCC1(N2CCOCC2)CCCCC1,106% (inactive)
2,CCCCSc1ncc(C(=O)OCC)c(N)n1,78% (active)
3,COc1cc(NC(=O)C2CCN(c3cnc4ccccc4n3)CC2)cc(OC)c1OC,-5% (active)
4,Cc1ccc(CNC(=O)CN2CCN(Cc3ccc(F)cc3Cl)C2=O)cc1,79% (inactive)
5,Cc1ccc(S(=O)(=O)C2(C(=O)Nc3ccc(C(C)C)cc3)CC2)cc1,19% (active)
6,CCCn1c2ccccc2c2cnn(CC(=O)Nc3ccc(C)cc3Br)c(=O)c21,94% (inactive)
7,COc1ccc(-c2cc(C(=O)NCc3ccc(F)cc3)c3c(-c4ccc(F)cc4)[nH]nc3n2)cc1OC,72% (inactive)
8,O=C(CCn1c(=O)c2cccn2c2cccnc21)N1CCN(c2cccc(Cl)c2)CC1,46% (active)
9,COc1ccc(-c2c3c(=O)n(C)c(=O)n(C)c3c3c(-c4ccc(C)cc4)nc4ccccc4n23)cc1,82% (inactive)
10,Cc1ccc(C)c(NC(=O)c2cc(S(=O)(=O)NCCC3=CCCCC3)ccc2F)c1,52% (active)
11,O=C(CSc1nccn1Cc1ccccc1)NCc1ccccc1Cl,92% (inactive)
12,Cc1c(-c2nsc(NC(=O)c3ccccc3)n2)nnn1-c1ccc(C(F)(F)F)c(Cl)c1,86% (inactive)
13,CCCNC(=O)N1c2ccc(F)cc2CCC1C (stereo not given),87% (inactive)
14,COc1ccc(CNC(=O)c2cc3c(=O)n4cccc(C)c4nc3s2)cc1,68% (inactive)
15,CCN(c1cc(C)cc(C)c1)S(=O)(=O)c1nnc(NC(=O)c2cccs2)s1,25% (active)
16,CCOc1ccc(-c2cc3nc(C4CCN(C(=O)OC(C)(C)C)CC4)c(C(=O)Nc4cccc(Cl)c4C)cn3n2)cc1,81% (inactive)
17,CCOC(=O)c1ccc(NC(=O)c2cc(=O)c3cc(CC)ccc3o2)cc1,62% (inactive)
18,COc1cccc(C(=O)Nc2cccc(OCc3cc(=O)n4c5c(sc4n3)CCCC5)c2)c1,51% (active)
19,CCCCOC(=O)c1ccc(NC(=O)/C(C#N)=C/c2ccc(C)o2)cc1,49% (active)
20,Clc1cccc(-c2noc3ncnc(NC4CCCCC4)c23)c1,68% (inactive)
21,COc1ccc2c(c1)-c1nc(NC(=O)c3ccc(OC)c(Br)c3)sc1CC2,59% (inactive)
22,Cc1cccc2c1-c1sc(C(=O)N3CCN(c4cccc(Cl)c4)CC3)cc1CO2,66% (inactive)
23,Cc1ccc(Cl)cc1N1CCN(C(=O)c2cn(C)c3ccc(S(=O)(=O)N4CCCC4)cc3c2=O)CC1,124% (inactive)

row,SMILES,survival
1,Cc1ccc(C(c2ccccc2)c2c(C)[nH]c3ccccc23)s1 (stereo not given),26% (active)
2,CCN(c1ccccc1)S(=O)(=O)c1nnc(NC(=O)COc2ccccc2F)s1,31% (active)
3,O=C(O)CCc1ccc(-c2ccccc2)n1CC(=O)Nc1ccccc1C(F)(F)F,60% (inactive)
4,CCCCCOC(=O)c1ccc(Nc2nc(C(=O)OCC)nc3ccccc23)cc1,60% (inactive)
5,COc1ccc(NC(=O)c2cnc(Nc3ccc(C)c(Cl)c3)c3ccccc23)c(OC)c1,63% (inactive)
6,Cn1c(CNC(=O)CSc2n[nH]c(-c3ccccc3)n2)nc2ccccc21,89% (inactive)
7,C=C(C)Cn1c(SCC(=O)Nc2ccccc2C)nc2sc3c(c2c1=O)CCCC3,126% (inactive)
8,COc1cc(OC)c(NC(=O)c2c3c(nc4ccccc24)C(=O)N(C2CCCCC2)C3)cc1Cl,60% (inactive)
9,COc1ccc(-c2cc(C(F)(F)F)nc(SCC(=O)NCCc3ccccc3)n2)cc1,121% (inactive)
10,C/C=C/C(=O)Nc1ccc(Cl)c(Cl)c1,70% (inactive)
11,Cn1c(=O)c2c(nc(N3CCOCC3)n2Cc2ccccc2F)n(C)c1=O,71% (inactive)
12,CCc1ccc(OCC(=O)N(Cc2ccc(C(C)C)cc2)C2CCS(=O)(=O)C2)cc1 (stereo not given),23% (active)
13,CCOC(=O)C(Cc1ccccc1)NC(=O)Cn1nnc(-c2ccc(C)cc2)n1 (stereo not given),59% (inactive)
14,O=c1nc2sc3ccccc3n2c(=O)n1-c1ccc(Cl)c(Cl)c1,22% (active)
15,Cn1c(NN)nc2c(c1=O)C1(CCCC1)Cc1ccccc1-2,59% (inactive)
16,O=C(NCCc1ccc(F)cc1)C(=O)NCC(c1ccc2c(c1)OCO2)N1CCOCC1 (stereo not given),74% (inactive)
17,CCN1CCN(c2cc(C)c3cc(NC(=O)/C=C/c4cccc(Cl)c4)ccc3n2)CC1,44% (active)
18,Cc1ccccc1NC(=O)c1c(C)oc2ccc(O)c(CN3CCN(C)CC3)c12,77% (inactive)
19,Cc1ccc(C)c(NC(=O)C2CCN(c3nn4c(=O)cc(C)nc4s3)CC2)c1,106% (inactive)
20,O=[N+]([O-])c1cc(-c2nc(-c3ccccc3)no2)ccc1N1CCCC1,63% (inactive)
21,O=C(Cn1c(=O)oc2cc(S(=O)(=O)N3CCCC3)ccc21)NCc1ccc(F)cc1,114% (inactive)
